Results taken from PubChem BioAssay AID624291 (National Center for Advancing Translational Sciences (NCATS), 2012).
Hit rate of the full screen: of about 350,000 compounds, about 220 (0.063%) were called active. Roughly 4% stayed inconclusive and do not appear here. Calls follow the shape of the dose curve; as a rule, active = well fitted activation curve with a large enough effect; inconclusive = small, poorly fitted or top-dose-only effect; inactive = no such curve, though single readings can be large or run the other way. This excerpt belongs to a sample that is enriched for actives.

Test: qHTS for Activators of Integrin-Mediated Alleviation for Muscular Dystrophy; also: nearly all actives have a fitted effect of over 60% in size;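 as to activation: 100% = response of the positive control SU9516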
Settings: alpha7betagal myoblasts, beta-gal FDG fluorescence, 48 h; series mostly up to 38.3 µM; activation: at the top concentration
How it was run: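 alpha7betagal+/- myoblasts (passage 13, 250/well) treated 48 h at 37C with compounds at 1:260 dilution of DMSO stock. Lysed, then beta-galactosidase activity read as FDG fluorescence (ex 480/em 540) after 30 min, with pre-read for autofluorescence.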
Potency is read from the fitted curve at half-maximal effect.

Row | SMILES | activation | Potency
1 | C[C@@H]1CN([C@H](C)CO)S(=O)(=O)c2ccc(C#C[C@@H](C)O)cc2O[C@@H]1CN(C)Cc1ccc(-c2ccccc2)cc1 | -7.19% (inactive) | 
2 | C[C@@H]1CN([C@H](C)CO)S(=O)(=O)c2ccc(C#CC3CCCCC3)cc2O[C@H]1CN(C)C(=O)Cc1ccncc1 | -44.2% (inactive) | 
3 | Cn1ncc([N+](=O)[O-])c1C(=O)Nc1cc(Cl)ccc1Cl | -4.11% (inactive) | 
4 | CC1(C2CC2)NC(=O)N(CC(=O)N2CCN(c3ccccc3F)CC2)C1=O (stereo not given) | 15.2% (inactive) | 
5 | COc1ccc(NC(=O)N(C)C[C@H]2Oc3ncc(C#C[C@@H](C)O)cc3C(=O)N([C@H](C)CO)C[C@H]2C)cc1 | 0% (inactive) | 
6 | CCCCCCNC(=O)O[C@H]1CN(C(=O)OC(C)C)N(C(=O)OC(C)C)[C@@H]2CN(S(=O)(=O)c3ccc(C)cc3)C[C@]12O | -22.2% (inactive) | 
7 | Cc1ccc(S(=O)(=O)N2C[C@@H](C)[C@]3(C2)[C@H](O)[C@H](OC(=O)NCc2ccccc2)C[C@H]2C(=O)N(c4ccccc4)C(=O)[C@H]23)cc1 | -13.2% (inactive) | 
8 | CCN(CC)C(=O)C1=C(C)N(Cc2ccc(F)cc2)C(=O)C(CC(=O)NCc2cccc3ccccc23)C1 (stereo not given) | 13.7% (inactive) | 
9 | CCOC(=O)c1cc(-c2sc(NC(=O)c3ccccc3)nc2C)n(Cc2ccccc2)n1 | -56.7% (inactive) | 
10 | CCOC(=O)C(C(=O)c1ccccc1)C(c1ccccc1)c1nccc2ccccc12 (stereo not given) | 13.8% (inactive) | 
11 | CCN1CCN(CCNC(=O)c2ccc3c(c2)NC(=O)/C(=C\c2cccc(Cl)c2)S3)CC1 | 18.1% (inactive) | 
12 | COc1ccccc1C(=O)NC(=S)Nc1ccc(N2CCOCC2)cc1 | 13.2% (inactive) | 
13 | Cc1ccc(NC(=O)c2ccco2)cc1 | -15.4% (inactive) | 
14 | C[C@@H]1CN([C@@H](C)CO)C(=O)CCCn2nncc2CO[C@H]1CN(C)Cc1ccc(C(F)(F)F)cc1 | -6.93% (inactive) | 
15 | CC(=O)Nc1ccc(NC(=O)[C@@H](NC(=O)c2cccc(C)c2)C(C)C)cc1 |  | 5.62 µM (active)
16 | Cc1cc2cc3n(c2nn1)N=C(Cl)CC3 | -60.5% (inactive) | 
17 | CN(c1ccccc1)S(=O)(=O)c1ccc(C(=O)NCc2cccnc2)cc1 | 8.72% (inactive) | 
18 | O=C(NN=Cc1ccc2c(c1)CCC2)c1ccccc1O | -8.45% (inactive) | 
19 | O=C(Nc1cc(F)ccc1F)c1ccc2c(=O)n3c(nc2c1)CCC3 | 21.5% (inactive) | 
20 | CCCc1ccc(S(=O)(=O)N2CCN(C(=O)c3cc(C)on3)CC2)cc1 | -5.39% (inactive) | 
21 | Cn1c(CCN2CCN(c3ccccn3)CC2)nc2cc(NS(=O)(=O)c3ccc(F)cc3)ccc21 | -19.2% (inactive) | 
22 | CCC(Oc1ccccc1)C(=O)OCC(=O)Nc1c(C)nn(-c2ccccc2)c1C (stereo not given) | -14.5% (inactive) | 
23 | C[C@@H]1CN([C@H](C)CO)C(=O)c2cc(-c3ccc(F)cc3)cnc2O[C@H]1CN(C)C(=O)c1ccc(F)cc1 | 10.8% (inactive) | 
24 | CSc1ncccc1C(=O)N1CCCC(Nc2ccc(F)c(F)c2)C1 (stereo not given) | 5.37% (inactive) | 
25 | CCCCCCn1c(=O)n2n(c1=O)C[C@]1(OC(=O)NCc3ccc(OC)c(OC)c3)CN(S(=O)(=O)c3ccc(C)cc3)C[C@]1(O)C2 | -0.407% (inactive) | 
